Where a name gives a salt, the structure may show the parent alone.
What was measured:
Assay in all cases: Euclidean distance of Cell Painting phenotypic profile (signed KS, 77 features) to DMSO centroid (dimensionless distance); 5 or 10 uM (library dependent); higher = stronger phenotypic change vs DMSO (phenoactivity)
Conditions in all cases: 48 h
786-O = test system: 786-O
How it was run: (§1)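 Library compounds were applied at 10 or 5 uM, depending on the library, with 0.1% DMSO final, for 48 h to five cancer lines and a healthy fibroblast line. After staining, cells were imaged confocally at 20X across 9 fields per well, and Harmony extracted 77 features, each scored as a signed Kolmogorov-Smirnov statistic against vehicle wells on the same plate. Phenoactivity is the Euclidean distance between each profile and the median vehicle profile, with profiles first plate-position corrected, correlation-weighted and averaged over replicates at the top dose.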

A549 = test system: A549
How it was run: as §1

DU145 = test system: DU145
How it was run: as §1

FB = test system: FB
How it was run: as §1

HEPG2 = test system: HEPG2
How it was run: as §1

OVCAR4 = test system: OVCAR4
How it was run: as §1

Row | SMILES | Euclidean distance (786-O) | Euclidean distance (A549) | Euclidean distance (DU145) | Euclidean distance (FB) | Euclidean distance (HEPG2) | Euclidean distance (OVCAR4)
1 | CCN(CC)CCCCNc1ncc2cc(-c3cc(OC)cc(OC)c3)c(NC(=O)NC(C)(C)C)nc2n1 | 3.18 | 1.42 | 2.75 | 3.93 | 1.84 | 1.16
2 | CN1CCC(=C2c3ccccc3CC(=O)c3sccc32)CC1 [Ketotifen Fumarate] | 0.851 | 0.639 | 0.639 | 1.17 | 0.589 | 1.2
3 | NC(=O)NCCC[C@H](N)C(=O)O [L-Citrulline] | 1.08 | 0.895 | 1.37 | 0.916 | 1.27 | 0.761
4 | OC[C@H]1O[C@H](O[C@H]2O[C@H](CO)[C@@H](O)[C@H](O)[C@H]2O)[C@H](O)[C@@H](O)[C@@H]1O [D-(+)-Trehalose dihydrate] | 0.894 | 1.33 | 1.15 | 1.04 | 0.672 | 1.09
5 | COc1nc(C)cnc1NS(=O)(=O)c1cccnc1-c1ccc(-c2nnco2)cc1 [Zibotentan (ZD4054)] | 1.49 | 0.567 | 0.656 | 0.844 | 1.11 | 0.898
6 | C[C@]12CCC(=O)C=C1CC[C@@H]1[C@@H]2C(=O)C[C@@]2(C)[C@H]1CC[C@]2(O)C(=O)CO [Cortisone] | 1.73 | 0.941 | 1.11 | 1.27 | 0.411 | 1
7 | CO[C@H]1/C=C/O[C@@]2(C)Oc3c(C)c(O)c4c(O)c(c(/C=N/N5CCN(C6CCCC6)CC5)c(O)c4c3C2=O)NC(=O)/C(C)=C\C=C\[C@H](C)[C@H](O)[C@@H](C)[C@@H](O)[C@@H](C)[C@H](OC(C)=O)[C@@H]1C [Rifapentine] | 1.24 | 0.894 | 1.76 | 1.72 | 2.12 | 1.56
8 | CC1=C(CC(=O)O)c2cc(F)ccc2/C1=C\c1ccc([S+](C)[O-])cc1 (stereo not drawn) [Sulindac] | 0.824 | 0.664 | 0.975 | 0.812 | 1.5 | 1.26
9 | CCN1CCCC1CNC(=O)c1cc(S(=O)(=O)CC)c(N)cc1OC (stereo not drawn) [Amisulpride] | 1.04 | 0.717 | 1.15 | 1.07 | 0.566 | 1.01
10 | O=c1[nH]cnc2c1ncn2[C@H]1CC[C@@H](CO)O1 [Didanosine] | 1.21 | 1.3 | 1.12 | 0.891 | 0.649 | 0.793
11 | NCc1ccccc1CC(=O)N[C@@H]1C(=O)N2C(C(=O)O)=C(CSc3nnnn3CC(=O)O)CS[C@H]12 [Ceforanide] | 0.783 | 0.791 | 1.07 | 1.16 | 0.834 | 1.64
12 | CC(=O)[O-].[K+] [Potassium acetate] | 1.42 | 0.754 | 1.27 | 0.927 | 0.554 | 1.3
13 | CC1(N)CCN(c2cccnc2NC(=O)c2nc(-c3ncccc3C(F)(F)F)cnc2N)CC1 | 2.98 | 2.64 | 3.38 | 2.85 | 3.49 | 2.63
14 | C/C(O)=C(\C#N)C(=O)Nc1ccc(C(F)(F)F)cc1 [Teriflunomide] | 0.702 | 0.732 | 0.988 | 1.1 | 0.844 | 2.02
15 | CN1C2CCCC1CC(NC(=O)c1nn(C)c3ccccc13)C2 (stereo not drawn) [Granisetron HCl] | 1.32 | 0.903 | 1.37 | 1.04 | 1.27 | 1
16 | Nc1ccc(S(N)(=O)=O)cc1 [Sulfanilamide] | 0.866 | 0.563 | 0.913 | 0.819 | 0.645 | 1.21
17 | CN1C(=O)/C(=C2/C(=O)Nc3ccccc32)c2ccccc21 [Meisoindigo] | 1.94 | 2.33 | 0.82 | 2.24 | 1.8 | 1.35
18 | O=C(NNc1nc2cc(F)ccc2n2cccc12)c1cnccn1 | 3.74 | 2.78 | 2.25 | 3.85 | 2.84 | 5.56
19 | NCCCS(=O)(=O)O [Homotaurine] | 1.14 | 1.27 | 0.97 | 0.97 | 0.248 | 1.36
20 | NCCCC[C@@H]1NC(=O)[C@@H](Cc2ccccc2)NC(=O)[C@H](CC(=O)O)NC(=O)CNC(=O)[C@H](CCCN=C(N)N)NC1=O [Cyclo (-RGDfK)] | 2.63 | 1 | 2.08 | 0.709 | 3.57 | 2.1
21 | N#Cc1c(Oc2ccc(F)c(NC(=O)Cc3cccc(C(F)(F)F)c3)c2)ccc2nc(NC(=O)C3CC3)sc12 | 2.61 | 2.09 | 0.85 | 1.19 | 1.22 | 2.04
22 | CNC[C@H](O)[C@@H](O)[C@H](O)[C@H](O)CO [Meglumine] | 1.78 | 1.75 | 2.13 | 1.59 | 0.652 | 1.67
23 | CCn1cc(C(=O)O)c(=O)c2cnc(N3CCCC3)nc21 [Piromidic Acid] | 1.37 | 0.767 | 0.647 | 0.879 | 0.512 | 1.02
24 | C[C@H](NC(=O)[C@@H](O)c1cc(F)cc(F)c1)C(=O)N[C@@H]1C(=O)N(C)c2ccccc2-c2ccccc21 | 1.22 | 1.36 | 1.05 | 0.939 | 0.864 | 1.42

Row | SMILES | Euclidean distance (786-O) | Euclidean distance (A549) | Euclidean distance (DU145) | Euclidean distance (FB) | Euclidean distance (HEPG2) | Euclidean distance (OVCAR4)
25 | C[n+]1cc2c3c(ccc2c2ccc4cc5c(cc4c21)OCO5)OCO3 [Sanguinarine chloride] | 5.34 | 5 | 7.6 | 6.48 | 4.82 | 5.76
26 | CCS(=O)(=O)CCn1c([N+](=O)[O-])cnc1C [Tinidazole] | 0.626 | 0.68 | 0.693 | 0.579 | 0.533 | 1.48
27 | Cc1cc(/C=C/c2ccc3cc(N(C)C)ccc3[n+]2C)c(C)n1-c1ccccc1 [pyrvinium] | 5.7 | 4.29 | 5.05 | 6.77 | 3.9 | 5.35
28 | O=C(NC1CCOCC1)c1ccc(-c2cc(-c3c[nH]nc3-c3ccccn3)ccn2)cc1 | 1.22 | 0.965 | 0.674 | 1.3 | 1.01 | 0.73
29 | C#C[C@]1(O)CC[C@H]2[C@@H]3CCC4=CCCC[C@@H]4[C@H]3CC[C@@]21C [Lynestrenol] | 1.13 | 1.3 | 1.48 | 1.17 | 0.777 | 1.41
30 | CC(C)(C)[N+]([O-])=Cc1ccc(S(=O)(=O)O)cc1S(=O)(=O)O | 1.04 | 1.8 | 0.995 | 1.52 | 1.43 | 1.57
31 | CC(C)CCNc1ncccc1C(=O)N1CCN(Cc2ccccc2)CC1 | 0.757 | 0.542 | 0.821 | 0.894 | 0.864 | 0.631
32 | COc1ccc2c(c1)C(=O)N(CCc1ccc(S(=O)(=O)NC(=O)NC3CCCCC3)cc1)C(=O)C2(C)C [Gliquidone] | 1.02 | 0.773 | 1.03 | 1.06 | 3.11 | 0.973
33 | Cc1cnc(NC(=O)C2=C(O)c3ccccc3S(=O)(=O)N2C)s1 [Meloxicam] | 0.664 | 0.746 | 2.37 | 0.881 | 1.84 | 0.784
34 | Cc1ccc(NC(=O)c2cccc(C(C)(C)C#N)c2)cc1Nc1ccc2ncn(C)c(=O)c2c1 | 1.3 | 2.03 | 1.98 | 3.42 | 1.53 | 0.804
35 | Nc1cc(C(F)(F)F)c(-c2cc(N3CCOCC3)nc(N3CCOCC3)n2)cn1 [Buparlisib (BKM120. NVP-BKM120)] | 2.55 | 3.38 | 2.88 | 2.98 | 2.83 | 3.29
36 | COc1cc2nc(N3CCN(C(=O)C4COc5ccccc5O4)CC3)nc(N)c2cc1OC (stereo not drawn) [Doxazosin] | 1.52 | 1.28 | 1.55 | 0.683 | 0.609 | 1.18
37 | Cc1[nH]nc2ccc(-c3cncc(OC[C@@H](N)Cc4ccccc4)c3)cc12 | 4.66 | 4.28 | 3.94 | 5.02 | 3.37 | 5.52
38 | O=c1cc(-c2ccccc2)oc2cc(O)cc(O)c12 [Chrysin] | 1.58 | 1.09 | 1.1 | 1 | 1.37 | 1.37
39 | Cc1cc(O)c2c(c1)C(=O)c1cc(O)cc(O)c1C2=O [Emodin] | 1.3 | 1.13 | 1.01 | 1 | 1.85 | 0.712
40 | CC1CS(=O)(=O)CCN1/N=C/c1ccc([N+](=O)[O-])o1 (stereo not drawn) [Nifurtimox] | 1.55 | 0.675 | 1.08 | 0.936 | 1.04 | 1.33
41 | CCc1c2c(nc3ccc(O)cc13)-c1cc3c(c(=O)n1C2)COC(=O)[C@]3(O)CC | 4.4 | 4.38 | 3.48 | 4.61 | 3.55 | 3.46
42 | C=C[C@](C)(O)CC[C@@H]1[C@@]2(C)CCCC(C)(C)[C@@H]2CC[C@@]1(C)O [Sclareol] | 0.617 | 0.762 | 0.574 | 0.717 | 0.546 | 1.39
43 | CO/N=C(\C(=O)N[C@@H]1C(=O)N2C(C(=O)O)=C(CSc3nc(C)c(CC(=O)O)s3)CS[C@H]12)c1csc(N)n1 [Cefodizime Sodium] | 0.755 | 1.08 | 1.48 | 0.804 | 0.792 | 0.754
44 | CCN(CC)CC(=O)Nc1c(C)cccc1C [Lidocaine] | 1.65 | 0.785 | 1.51 | 0.913 | 0.435 | 1.11
45 | O=[N+]([O-])c1cncn1CCN1CCOCC1 [Nimorazole] | 0.827 | 0.551 | 1.21 | 0.76 | 1.18 | 0.937
46 | NCCCC[C@H](NC(=O)[C@@H]1CCCN1C(=O)[C@@H]1CSSC[C@H](NC(=O)CNC(=O)CNC(=O)CN)C(=O)N[C@@H](Cc2ccc(O)cc2)C(=O)N[C@@H](Cc2ccccc2)C(=O)N[C@@H](CCC(N)=O)C(=O)N[C@@H](CC(N)=O)C(=O)N1)C(=O)NCC(N)=O [Terlipressin Acetate] | 1.69 | 0.833 | 1.36 | 0.976 | 0.531 | 1.15
47 | Cc1cc2ncnn2cc1Nc1ncc2c(n1)n(C1CCOCC1)c(=O)n2C | 1.35 | 1.07 | 1.33 | 1.79 | 0.714 | 0.718
48 | COc1cc2ncnc(Nc3ccc(F)c(Cl)c3)c2cc1OCCCN1CCOCC1 [Gefitinib hydrochloride] | 1.01 | 1.23 | 1.18 | 0.779 | 0.482 | 1.31

Source: the supplement of paper PMC10127200
